Growth data for eight compounds are collected here from PubChem BioAssay (NCI).

The panel holds about 83,000 compounds, 20% with a hit somewhere; the sample as a whole holds those more often.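 A percent growth of 40 corresponds to 60% growth inhibition; 0 means no net growth; -100 means all cells died. Active threshold: below 10.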 A number with no mark means an inactive call. Activity calls are given as the source filed them.

Test systems include SR leukemia; RPMI-8226 leukemia; OVCAR-8 ovarian; OVCAR-5 ovarian; OVCAR-4 ovarian; SK-OV-3 ovarian; IGROV1 ovarian; OVCAR-3 ovarian; HS 578T breast; NCI/ADR-RES ovarian; T-47D breast; BT-549 breast; MDA-MB-435 melanoma; SW-620 colon; MCF7 breast; HCT-116 colon; HCC-2998 colon; KM12 colon.
Experiment in all cases: NCI-60 one-dose screen, 48 h (100 = growth as untreated, 0 = no growth, -100 = all killed)
Holding throughout (conditions): 10 µM unless noted

For the compound `FC(F)(F)c1ccccc1-c1cn2c(ccc3ccccc32)n1`, the growth in the assay with SR leukemia is 42.4%; in the assay with RPMI-8226 leukemia, 98.6%; in the assay on OVCAR-8 ovarian it was 93.7%; in the assay with OVCAR-5 ovarian, 103%; in the assay with OVCAR-4 ovarian, 95.2%; with SK-OV-3 ovarian, 80.5%. For the same compound, the growth with IGROV1 ovarian is 73.1%; with OVCAR-3 ovarian it was 88.3%; in the assay with HS 578T breast, 71.4%; in the assay on NCI/ADR-RES ovarian it was 61.9%; with T-47D breast, 104%; in the assay with BT-549 breast it was 80.8%. For the same compound, the growth with MDA-MB-435 melanoma is -25.3% (active); with SW-620 colon, 44.2%; with MCF7 breast, 77.4%; in the assay with HCT-116 colon it was 74.9%; with HCC-2998 colon, 99.2%; with KM12 colon, 87%.
On to `Cc1ccc(N2CCN(C(C)C(N)=O)CC2)cc1` (centres undefined), for which the growth with SR leukemia is 154%; with RPMI-8226 leukemia, 96.8%; with OVCAR-8 ovarian, 106%; in the assay on OVCAR-5 ovarian it was 99%; in the assay with OVCAR-4 ovarian, 104%; in the assay with SK-OV-3 ovarian, 114%. In addition, the growth with IGROV1 ovarian was 112%; in the assay on OVCAR-3 ovarian it was 106%; with HS 578T breast it was 117%; in the assay with NCI/ADR-RES ovarian, 106%; with T-47D breast, 102%; with BT-549 breast, 88.9%. In addition, the growth in the assay on MDA-MB-435 melanoma was 114%; in the assay with SW-620 colon, 107%; in the assay on MCF7 breast it was 106%; in the assay with HCT-116 colon, 98.3%; in the assay on HCC-2998 colon, 102%; with KM12 colon, 112%.
With `CCOC(=O)c1cc(C(=O)c2cc(OC)c(OC)c(OC)c2)n2c1ccc1ccccc12`, the growth in the assay on SR leukemia is 10.8%; in the assay on RPMI-8226 leukemia, 11.2%; in the assay with OVCAR-8 ovarian, 32.7%; with OVCAR-5 ovarian, 46.5%; in the assay on OVCAR-4 ovarian, 40.8%; in the assay on SK-OV-3 ovarian, 34.7%. The growth in the assay on IGROV1 ovarian was 31.4%; in the assay on OVCAR-3 ovarian, -17.3% (active); in the assay on HS 578T breast it was 11.6%; with NCI/ADR-RES ovarian, 18%; with T-47D breast it was 11.1%; with BT-549 breast, 66.9%. Also, the growth with MDA-MB-435 melanoma was -54.6% (active); with SW-620 colon, 18.8%; with MCF7 breast it was 12.1%; with HCT-116 colon, 25.8%; with HCC-2998 colon, 69.5%; in the assay on KM12 colon it was 28.5%.
Regarding `CC(C)(C)n1cc(-c2ccnc(NCCCNS(=O)(=O)c3ccccc3)c2)c(-c2cccc(O)c2)n1`, the growth was 20.9% with SR leukemia; 10.5% in the assay on RPMI-8226 leukemia; 52.4% in the assay with OVCAR-8 ovarian; 67.7% with OVCAR-5 ovarian; 55.9% in the assay on OVCAR-4 ovarian; 88.6% in the assay on SK-OV-3 ovarian. The growth with IGROV1 ovarian was 51.1%; in the assay with OVCAR-3 ovarian, 54.1%; in the assay with HS 578T breast, 51%; in the assay on NCI/ADR-RES ovarian, 56.9%; in the assay on T-47D breast it was 23.8%; in the assay on BT-549 breast, 47.4%. In addition, the growth is 54.8% in the assay on MDA-MB-435 melanoma; 14.5% in the assay on SW-620 colon; 25.1% in the assay on MCF7 breast; 36.8% in the assay with HCT-116 colon; 18.5% in the assay on HCC-2998 colon; 26.9% with KM12 colon.
As to `CN1C=CN(Cc2ccc(-c3ccccn3)nc2)[CH-]1.CN1C=CN(Cc2ccc(-c3ccccn3)nc2)[CH-]1.[Au+3]`, the growth in the assay with SR leukemia was 16.8%; in the assay on RPMI-8226 leukemia, 18.1%; with OVCAR-8 ovarian, 13.3%; in the assay on OVCAR-5 ovarian it was 50.3%; in the assay with OVCAR-4 ovarian, 6.08% (active); in the assay on SK-OV-3 ovarian, 75.4%. Further, the growth is 3.06% (active) in the assay on IGROV1 ovarian; 32.3% with OVCAR-3 ovarian; 79.2% in the assay with HS 578T breast; 101% in the assay with NCI/ADR-RES ovarian; 40.2% in the assay with T-47D breast; 31.1% with BT-549 breast. Moreover, the growth in the assay with MDA-MB-435 melanoma was 30.6%; in the assay on SW-620 colon it was 36.2%; in the assay with MCF7 breast it was 9.07% (active); in the assay on HCT-116 colon it was 1.98% (active); in the assay with HCC-2998 colon it was 25.3%; with KM12 colon, 24.9%.
Turning to `O=C([O][Sn]([O]C(=O)c1ccccn1)([c]1ccccc1)[c]1ccccc1)c1ccccn1`, the growth with SR leukemia is 47.6%; in the assay on RPMI-8226 leukemia it was 26%; in the assay with OVCAR-8 ovarian it was 93.6%; with OVCAR-5 ovarian, 94.9%; in the assay on OVCAR-4 ovarian it was 81.3%; in the assay with SK-OV-3 ovarian, 99.7%. Also, the growth with IGROV1 ovarian is 74.1%; in the assay with OVCAR-3 ovarian it was 71.4%; with HS 578T breast, 88.5%; with NCI/ADR-RES ovarian, 95.1%; in the assay with T-47D breast, -14.9% (active); with BT-549 breast it was 98.5%. The growth in the assay on MDA-MB-435 melanoma is 80.6%; in the assay with SW-620 colon it was 0.566% (active); with MCF7 breast it was 31.8%; with HCT-116 colon it was 30.7%; in the assay with HCC-2998 colon it was 88.3%; in the assay with KM12 colon it was 97.4%.
Regarding `Cc1cc(N/N=C/c2nc(-c3ccccc3)oc2C)c2cc(Br)ccc2n1`, the growth was -4.64% (active) in the assay on SR leukemia; 11.9% in the assay with RPMI-8226 leukemia; 42.5% in the assay on OVCAR-8 ovarian; 96.3% in the assay on OVCAR-5 ovarian; 1.21% (active) in the assay with OVCAR-4 ovarian; 78.3% in the assay with SK-OV-3 ovarian. Also, the growth is 78.6% in the assay with IGROV1 ovarian; 109% in the assay with OVCAR-3 ovarian; 85.8% with HS 578T breast; 78.9% in the assay on NCI/ADR-RES ovarian; 75.6% in the assay on T-47D breast; 93.4% in the assay with BT-549 breast. Further, the growth in the assay on MDA-MB-435 melanoma was 43.4%; in the assay with SW-620 colon, 28.4%; with MCF7 breast it was 46.2%; in the assay with HCT-116 colon it was 42%; with HCC-2998 colon, 100%; in the assay with KM12 colon it was 82%.
On to `COc1ccc(/C=C2\Oc3cc(OCCCN4CCCC4)ccc3C2=O)c(OC)c1`, for which the growth with SR leukemia is -26.5% (active); in the assay on RPMI-8226 leukemia, 66.9%; with OVCAR-8 ovarian, 80%; with OVCAR-5 ovarian it was 100%; with OVCAR-4 ovarian it was 90.3%; in the assay with SK-OV-3 ovarian, 110%. The growth was 88.2% in the assay on IGROV1 ovarian; 97.4% in the assay with OVCAR-3 ovarian; 94.5% in the assay with HS 578T breast; 91% in the assay on NCI/ADR-RES ovarian; 99% in the assay on T-47D breast; 95.4% in the assay with BT-549 breast. For the same compound, the growth in the assay on MDA-MB-435 melanoma was 97%; with SW-620 colon, 33.5%; in the assay with MCF7 breast, 44.4%; with HCT-116 colon, 10.6%; with HCC-2998 colon it was 86.3%; in the assay on KM12 colon, 67.1%.
